Screening data deposited in PubChem by several laboratories.
FBA Mtb inh – Mtb fructose-bisphosphate aldolase inhibition; P9WQA3; purified M. tuberculosis FBA, fluorescence read-out; inhibition, % at 1 µM; hit rate 2.3% among 360,000; AID 588726; in the data active means inhibition above about 27%
Target sequence (P9WQA3 whole entry, looked up): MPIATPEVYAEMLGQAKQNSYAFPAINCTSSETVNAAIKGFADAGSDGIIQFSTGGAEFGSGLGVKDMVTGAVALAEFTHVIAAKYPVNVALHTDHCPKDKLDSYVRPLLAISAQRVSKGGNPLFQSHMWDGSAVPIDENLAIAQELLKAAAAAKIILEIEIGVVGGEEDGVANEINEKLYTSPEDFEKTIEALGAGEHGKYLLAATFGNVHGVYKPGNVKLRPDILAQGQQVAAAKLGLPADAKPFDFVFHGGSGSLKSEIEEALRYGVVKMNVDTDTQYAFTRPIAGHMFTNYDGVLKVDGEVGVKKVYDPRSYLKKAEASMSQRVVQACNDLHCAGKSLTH
PrPC surface inh – inhibitors of human cell surface prion protein PrPC; TR-FRET read-out; P04156; hit rate 0.43% among 370,000; inhibition, % at 13.8 µM; AID 720596; in the data active means inhibition above about 24%
BJeLR viability – kills HRASV12-expressing BJeLR cells. BJeLR (HRASV12) viability, CellTiter-Glo ATP luminescence, 48 h. inhibition, % (test concentration not listed). hit rate 0.17% among 300,000; in the data active means inhibition above about 50%
GDH-TPI inh – counter-screen for M. tuberculosis FBA inhibitors: GDH-TPI coupled enzymes; hit rate 1.2% among 360,000; inhibition, % at 4.8 µM; GDH-TPI coupled enzyme counterscreen, NADH absorbance; in the data active means inhibition above about 30%
PrP 5UTR inh – suppresses PrP 5' UTR mRNA reporter expression; cell-based PrP 5' UTR mRNA reporter, plate reader; inhibition, % (test concentration not listed); hit rate 0.35% among 340,000; in the data active means inhibition above about 52%
PfHsp40 rescue – compounds rescuing yeast from Plasmodium falciparum HSP40 toxicity; S. cerevisiae expressing PfHsp40, growth rescue, ATP luminescence; growth rescue, % at 12.5 µM; hit rate 0.68% among 340,000; in the data active means growth rescue above about 28%, passing the limit was not always enough;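 further: yeast W303a lacking pdr1 and pdr3 grown in galactose medium; growth measured after three days at 30 °C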
Each line names hits and unclear results; the compound was inactive in the other large screens. An excerpt weighted towards active compounds, which were near 4.5% of everything screened.

CC(C)(C)c1ccc(/C=C2/SC(N3CCCC3)=NC2=O)cc1	GDH-TPI inh 37
Cc1c(Cc2ccccc2)c(=O)oc2cc(O)ccc12	FBA Mtb inh active
COc1ccc(/C=N/NC(=O)c2cc3cc(OC)c(OC)cc3[nH]2)cc1	GDH-TPI inh 42
COCCNc1cc(C)nc2c3c(C)cc(C)nc3nn12	FBA Mtb inh active
COc1ccccc1NS(=O)(=O)c1cc(NC(=O)CNC(=O)c2cc(C)cc(C)c2)ccc1C	none
FC(F)(F)Sc1ccc(NC(=S)NCc2ccccc2)cc1	PfHsp40 rescue 148
Cc1cc(C)c(OCC(=O)N(Cc2ccccc2)C2CCS(=O)(=O)C2)c(C)c1 (centres undefined)	none
CN1CCC[C@H]1CCNc1ccc2c(=O)c3ccccc3n(C)c2c1	FBA Mtb inh 187, GDH-TPI inh 33 (no result: BJeLR viability)
CCOC(=O)C1CCN(S(=O)(=O)c2c(Cl)ccc3nonc23)CC1	BJeLR viability 60
Cc1c(C(=O)N/N=C/c2ccc(N3CCOCC3)cc2)nc2ccccn12	GDH-TPI inh 31
O=C(NCCc1ccccc1)OCc1cn(Cc2c(F)cccc2F)nn1	none (no result: FBA Mtb inh, BJeLR viability, GDH-TPI inh, PrP 5UTR inh, PfHsp40 rescue)
O=c1[nH]cnc2nc(-c3ccc(N(CCCl)CCCl)cc3)[nH]c12	GDH-TPI inh 47 (no result: FBA Mtb inh, BJeLR viability)
CC1CCCN(C(=O)C2CC(=O)N(c3ccc(Cl)cc3)C2)C1 (centres undefined)	none
Cc1ccc2cc(C3C(C#N)=C(N)Oc4c3ccc3cccnc43)c(=O)[nH]c2c1 (centres undefined)	GDH-TPI inh 34.5 (no result: PrPC surface inh)
COC(=O)Cc1c(C)c2ccc(OCc3nn[nH]n3)c(C)c2oc1=O	FBA Mtb inh 159.9
CN(Cc1ccccc1)S(=O)(=O)c1cccc(C(=O)OCc2cccc(C(F)(F)F)c2)c1	none (no result: FBA Mtb inh, BJeLR viability, GDH-TPI inh, PrP 5UTR inh, PfHsp40 rescue)
O=C1C=C(c2cccs2)C[C@H](c2ccccc2)[C@H]1n1nnc([N+](=O)[O-])n1	BJeLR viability 82.6
O=C1CS/C(=N/N=C/c2cccs2)N1Cc1ccc(F)cc1	GDH-TPI inh 37 (no result: PrP 5UTR inh, PfHsp40 rescue)
COc1cc(OC)c(OC)cc1/C=C1\SC(N2CCCCC2)=NC1=O	none
COC(=O)[C@]12C[C@H](CC(=O)NCCCN3CCCC3=O)C(=O)N(CCc3ccc(OC)c(OC)c3)C1=C[C@H](C1CCCC1)O[C@@H]2C	none (no result: FBA Mtb inh, BJeLR viability, GDH-TPI inh, PrP 5UTR inh, PfHsp40 rescue)
N#Cc1c(-c2ccc(Cl)cc2)n(O)c2ccccc12	PfHsp40 rescue 284 (no result: PrPC surface inh, BJeLR viability)
OC[C@@H]1[C@@H](c2ccccc2)C(c2ccc(F)cc2)=NN1c1ccccc1	FBA Mtb inh 46 (no result: PrPC surface inh, BJeLR viability)
COc1ccccc1CCn1cnc(-c2cccc(F)c2)c1CC(C)C	none (no result: FBA Mtb inh, BJeLR viability, GDH-TPI inh, PrP 5UTR inh, PfHsp40 rescue)
COc1cc(/C=C2\SC(=O)NC2=O)ccc1OCC(=O)N1CCOCC1	GDH-TPI inh 36.8 (no result: BJeLR viability)
COc1ccc(C2CC(c3ccccc3)=NN2c2ccc(/C=N/NC(=O)c3ccncc3)cc2)cc1 (centres undefined)	none
COc1ccc2c(Cn3cnc4cc([N+](=O)[O-])ccc4c3=O)cc(=O)oc2c1	GDH-TPI inh 31.2 (no result: PrPC surface inh)
COc1ccc(/C=C(\C#N)C(=O)N2CCOCC2)cc1Br	GDH-TPI inh 37
CCOC(=O)c1[nH]c(C)c(C(=O)N2CCc3ccccc32)c1C	BJeLR viability 52
COC(=O)c1ccc(-n2c(C)cc(C(=O)CSc3ccc(NC(C)=O)cc3)c2C)cc1	none
O=c1oc2c(CN3CCN(CCO)CC3)c(O)ccc2cc1-c1ccccn1	FBA Mtb inh active
C[N+]1=C2N[C@@H](c3ccccc3)CC(=O)N2/C(=C\c2ccccc2)[C@@H]1Cc1ccccc1	none (no result: FBA Mtb inh, BJeLR viability, GDH-TPI inh, PrP 5UTR inh, PfHsp40 rescue)
CCOC(=O)N1CCN(C(=O)C[C@H]2C[C@@]3(C(=O)OC)C(=C[C@H](COCc4ccccc4)O[C@@H]3C)N(Cc3ccc(Cl)cc3Cl)C2=O)CC1	none (no result: FBA Mtb inh, BJeLR viability, GDH-TPI inh, PrP 5UTR inh, PfHsp40 rescue)
COc1ccc(/C=C2\SC(=O)NC2=S)cc1OC	PfHsp40 rescue 143.2
O=C(NCc1ccco1)/C(=C/C=C/c1ccccc1)NC(=O)c1ccco1	none
Cc1ccc(N2C(N)=NC(N)=NC2(C)C)c(C)c1	none
CC1CN(Cc2cc(=O)oc3cc(O)ccc23)CC(C)O1 (centres undefined)	FBA Mtb inh 161
CCN(CCNCC(O)COc1ccccc1C(C)C)c1cccc(C)c1 (centres undefined)	none (no result: PrP 5UTR inh)
